Compound activity as filed in PubChem.
The list is not random: actives were taken first. Their share in the collection is about 10%.
aGal spleen mod – inhibitors or activators of human alpha-galactosidase in spleen homogenate; human spleen homogenate, 4MU-alpha-Gal fluorescence, 40 min; Potency, µM (titrated, usually from 80 µM), hits mostly inhibitors; 240,000 compounds, 0.008% hits; AID 2107
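Spleen homogenate 1 ug + cpd (titration) + 4-MU-alpha-D-galactopyranoside 1 mM; 37C 40 min; 50 mM citrate/phosphate pH 5.0, 0.01% Tween-20; stop pH 10; fluorescence 365/440; AC50 via Hill.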
ALOX12 inhib – blocks human 12-lipoxygenase activity. purified 12-hLO, xylenol orange hydroperoxide absorbance. Potency, µM (titrated, usually from 57.1 µM), usual class: inhibitors. 150,000 compounds, 0.12% hits. AID 1452; also: nearly all actives have a fitted effect of over 55% in size
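Hydroperoxide output read as Fe(III)-xylenol orange absorbance, 573-to-405 nm ratio, after 30 min reaction with 40 uM arachidonic acid. Enzyme: 150 nM purified human 12hLO, 15 min compound preincubation; 25 mM Hepes pH 7.0, room temperature.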
GLA inh pH 4.5 – inhibitors of human alpha-galactosidase A at pH 4.5 | P06280 | 230,000 tested, under 10 active | activity change, negative = inhibition, % at 105 µM | purified enzyme, 4-MU-alpha-Gal fluorescence, pH 4.5 | AID 1467
PNC inhibitor – perinucleolar compartment assembly inhibition; PC3M PTB-GFP, PNC prevalence imaging, 16 h; hits give low values; activity change (PNC), negative = inhibition, % at 10 µM; 140,000 compounds, 3.1% hits;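 active = readout at or below -70, meaning at least 70% loss of cells showing the perinucleolar compartment, a nuclear body marking cancer cells; inconclusive = readout between -30 and a set limit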
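Read-out is percentage of cells bearing a perinucleolar compartment, from automated 20x imaging of fixed, Hoechst-stained PC3M PTB-GFP cells. Cells were seeded 4 h, then exposed 16 h to compound (23 nl of library stock) in duplicate plates.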
HPGD block – blocks human HPGD enzyme activity; AID 894; 150,000 compounds, 4.3% hits; Potency, µM, hits mostly inhibitors; purified HPGD, NADH fluorescence kinetic, PGE2 substrate; P15428; active = well fitted inhibition curve with a large enough effect, not every such curve was filed as active; inconclusive = small, poorly fitted or top-dose-only effect, or another doubt; inactive = no such curve, though single readings can be large or run the other way
Target sequence (P15428 whole entry, looked up): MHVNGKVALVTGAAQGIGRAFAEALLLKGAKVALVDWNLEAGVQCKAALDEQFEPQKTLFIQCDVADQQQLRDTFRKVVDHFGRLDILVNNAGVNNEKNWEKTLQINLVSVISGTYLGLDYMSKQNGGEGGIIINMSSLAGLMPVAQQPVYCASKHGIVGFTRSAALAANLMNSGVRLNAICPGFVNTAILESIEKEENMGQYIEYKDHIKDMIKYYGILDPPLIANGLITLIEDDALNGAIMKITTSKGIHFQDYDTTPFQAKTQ
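NADH formation kinetics: reaction with 30 uM PGE2 and 1 mM NAD+ (final), 20 nM enzyme, Tris-HCl pH 8 with Tween 20, after 15 min compound preincubation at room temperature. Fluorescence change, last versus first of five reads.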
ALDH1A1 block – inhibitors of human aldehyde dehydrogenase 1A1 | 220,000 compounds, 7.3% hits | Purified ALDH1A1, NADH fluorescence, propionaldehyde substrate | Potency, µM (titrated, usually from 75.3 µM), most hits filed as inhibitors | AID 1030; active = well fitted inhibition curve with a large enough effect, not every such curve was filed as active; inconclusive = small, poorly fitted or top-dose-only effect, or another doubt; inactive = no such curve, though single readings can be large or run the other way
Numbers stand for hits; - = inactive; ? = inconclusive; . = no result given; [ ] = another dose, or the depositor's remark. Unless noted, calls follow the shape of the dose curve; as a rule, active = well fitted curve in the direction sought with a large enough effect; inconclusive = small, poorly fitted or top-dose-only effect, or another doubt; inactive = no such curve, though single readings can be large; an effect the other way counts as inactive or inconclusive.

SMILES	aGal spleen mod	ALOX12 inhib	GLA inh pH 4.5	PNC inhibitor	HPGD block	ALDH1A1 block
COCCN1C(=O)/C(=C/c2ccc(Oc3ccc([N+](=O)[O-])cn3)c(OC)c2)SC1=Nc1ccccc1	-	-	-	?	-	0.4µM
COC(=O)[C@H](N)Cc1ccc(Cl)cc1	.	-	.	.	.	.
O=C(O)CCSc1nc(C(F)(F)F)cc(=O)n1-c1ccccc1	-	-	-	?	-	-
CCC12CC3CC(C1)CC(C(=O)NNC(N)=O)(C3)C2	-	.	-	.	.	.
Cc1sc2nc(SCC(=O)NCc3ccco3)[nH]c(=O)c2c1C	-	-	-	-	7.94µM	-
CN1/C(=C\C(=O)c2ccco2)C(C)(C)c2ccccc21	-	-	-	-	-	?
Cc1c(Cl)c(C(=O)NC2CCCC2)nn1C	-	-	-	-	35µM	-
c1coc(-c2nn3c(Cn4nnc5ccccc54)nnc3s2)c1	-	-	-	-	10µM	10µM
COc1ccc(C2OC3C(CO)OC(n4cnc5c(=O)[nH]c(N)nc54)C3O2)cc1 (stereo not given)	-	-	-	.	16µM	-
O=C(N/N=C/c1cnc(N2CCCCC2)s1)c1ccc(Cl)cc1	-	.	-	.	.	-
O=C(Nc1ccc([N+](=O)[O-])cc1)N1CCCCC1	-	.	-	.	.	-
O=C1CC(SCCc2nc3ccccc3[nH]2)C(=O)N1c1ccc(Cl)cc1 (stereo not given)	-	-	-	-	-	?
CS(=O)(=O)Nc1ccc(C2=NN(S(=O)(=O)c3ccc(F)cc3)C(c3ccco3)C2)cc1 (stereo not given)	-	.	-[21.1 µM]	.	.	?
CCC(=O)Nc1ccc(Br)c(Cl)c1	-	-	-	?	-	-
COc1ccc(C(=O)NC(=S)NNC(=O)COc2ccccc2)cc1	-	.	-	.	.	17.8µM
CSc1sc(C(=O)NNC(C)=O)c2c1C1(CCC2)SCCS1	-	.	-	.	.	?
CC(c1ccccc1)C1CC(=O)N(Cc2ccco2)C1=O (stereo not given)	-	-	-	?	-	8.91µM
COc1ccc(NS(=O)(=O)c2ccc(/C=C/C(=O)O)cc2)cc1S(=O)(=O)N1CCOCC1	-	.	-	.	.	-
C=CCN1C(=O)/C(=C/c2ccc(O)cc2)S/C1=N/c1nccs1	-	-	-	-	-	3.16µM
COc1ccc(S(=O)(=O)CCC(=O)Nc2cc(C)ccc2OC)cc1	-	.	-	.	.	25µM
O=C(NC(=S)Nc1ccc(Oc2ccc(Cl)cc2)cc1)c1ccccc1	-	13µM	-	-	-	8.9µM
CC(OC(=O)c1nsc(Cl)c1Cl)C(=O)NCc1ccc2c(c1)OCO2 (stereo not given)	-	-	-	-	?	?
COc1ccc(CCCc2nnc(SCC(=O)NN)o2)cc1	-	.	-	.	.	7.9µM
CNS(=O)(=O)c1ccc(NC(=S)Nc2ccc3c(c2)OCO3)cc1	-	.	-	.	.	5µM
Cc1cc(Nc2ccc(O)cc2)ccc1N	-	-	.	.	-	3.2µM
SMILES	aGal spleen mod	ALOX12 inhib	GLA inh pH 4.5	PNC inhibitor	HPGD block	ALDH1A1 block
CC(C)CC(=O)NC(=S)Nc1ccccc1C(=O)Nc1ccccc1	-	-	-	-	-	10µM
COc1ccc(NC(C)=O)cc1NC(=O)CN1CCN(S(=O)(=O)c2ccc(C(C)C)cc2)CC1	-	-	-	-	-	-
COc1ccc(N2CSC3=C(C#N)C(c4cccc(OC)c4OC)CC(=O)N3C2)cc1 (stereo not given)	-	-	-	-	8.91µM	12.6µM
Cc1ccc(-c2ccc(C(=O)O)o2)cc1Cl	-	.	-	.	.	.
Cc1sc2ncn(CC(=O)NCC3COc4ccccc4O3)c(=O)c2c1S(=O)(=O)N1CCCCC1 (stereo not given)	-	.	-	.	.	-
Cc1cc(C)n(CC(=O)N/N=C/c2cc(Br)cc([N+](=O)[O-])c2O)n1	-	.	-	.	.	20µM
